Screening data from PubChem BioAssay.
TRHR enhancer – TRH receptor (human) allosteric enhancement; 0.66% of 360,000 active; enhancement, % at 2 µM; P34981; TRHR cells, fluo-8 calcium fluorescence, EC20 TRH enhancement; in the data active = enhancement above about 30%
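Enhancer read-out: after compound pinning and an initial kinetic agonist-mode read, an EC20 of TRH (10 nM final) was injected and fluo-8 calcium signal (Ex 480/Em 530) followed at 1 s/cycle for 100 cycles in TRHR-expressing cells.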
D1 antagonist – blocks dopamine activation of the human D1 receptor | P21728 | HEK293 TREx D1 cells, calcium flux, dopamine EC80; active compounds read low | activity change, negative = inhibition, % at 10 µM | 3.2% of 360,000 active | AID 504652; in the data active = activity change below about -30%
Target sequence (P21728 whole entry, looked up): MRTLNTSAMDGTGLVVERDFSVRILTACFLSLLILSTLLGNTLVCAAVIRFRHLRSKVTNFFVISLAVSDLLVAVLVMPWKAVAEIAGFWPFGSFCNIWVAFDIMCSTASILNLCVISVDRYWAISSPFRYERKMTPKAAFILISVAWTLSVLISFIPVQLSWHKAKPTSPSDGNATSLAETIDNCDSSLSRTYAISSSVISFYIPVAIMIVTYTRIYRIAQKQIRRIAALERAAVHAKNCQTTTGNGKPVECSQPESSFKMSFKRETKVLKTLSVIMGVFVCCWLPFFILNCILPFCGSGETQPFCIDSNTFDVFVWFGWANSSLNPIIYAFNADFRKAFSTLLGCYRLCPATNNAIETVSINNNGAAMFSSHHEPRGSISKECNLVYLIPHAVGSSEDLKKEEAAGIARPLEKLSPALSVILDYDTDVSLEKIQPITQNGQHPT
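Tetracycline-induced HEK293 Trex D1 cells, force-coupled to calcium, dye-loaded; compounds added and read 180 s, then EC80 dopamine added and calcium flux tracked kinetically another 180 s.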
D1 ag – human D1 receptor agonism | AID 504660 | activation, % at 2 µM | HEK293 T-REx D1 cells, calcium flux, agonist mode | 1% of 360,000 active
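Inducible HEK293 T-REx D1 cells, force-coupled to calcium signalling, were plated at 4000 cells/well with tetracycline and held overnight at 30 C. After no-wash calcium dye loading, compound-evoked calcium rise over 180 s flagged agonists.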
TRHR ag – TRH receptor (human) agonism; TRHR cells, calcium flux fluo-8, FDSS agonist mode; 0.18% of 360,000 active; activation, % at 2 µM
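Read-out: compound-evoked intracellular calcium rise in TRHR cells, fluo-8 dye, kinetic FDSS fluorescence at 1 s/cycle following a 10-cycle baseline. Cells cultured overnight before dye loading (30 min–1.5 h, RT).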
D1 PAM – enhances dopamine response at the human D1 receptor. P21728. HEK293 TREx D1 cells, calcium flux, dopamine EC20 potentiation. potentiation, % at 10 µM. 0.036% of 360,000 active; in the data active = potentiation above about 30%
Numbers stand for hits; i = inactive; nt = not tested or not shown. In the library only some 4.7% were active in any assay of this set; here they are far more common. Rule as the data show it, unless noted: active = activation above about 30%; inactive = the rest.

SMILES | TRHR enhancer | D1 antagonist | D1 ag | TRHR ag | D1 PAM
COc1cccc2[nH]c3ccccc3c(=O)c12 | i | i | i | i | i
COc1ccc(NC(=O)C2CC(=O)N(c3ccccc3C)C2)c(OC)c1 (stereo unspecified) | i | i | i | i | i
COc1ccc(NC(=O)N2CCCc3ccccc32)cc1OC | i | -55 | i | i | i
COc1ccc(OC)c(C2C(C(=O)Nc3ccccc3OC)=C(C)Nc3c(C(=O)Nc4ccc(F)cc4)cnn32)c1 (stereo unspecified) | i | i | i | i | i
O=C(COc1ccc(Br)cc1)N1CCCCCC1 | i | i | i | i | i
O=C(Cn1cc(S(=O)(=O)Cc2ccccc2F)c2ccccc21)NCc1ccccc1 | i | i | i | i | i
COc1ccc([N+](=O)[O-])cc1NS(=O)(=O)c1cc(C(=O)NCc2cccnc2)ccc1Cl | i | i | i | i | i
COc1ccc(NS(=O)(=O)c2cccc(NC(=O)COc3ccc(OC)cc3)c2)cc1 | i | -32.8 | i | i | i
N#Cc1c(C(F)(F)F)cc(-c2ccco2)nc1SCc1ccccn1 | i | i | 31.3 | i | i
CC(O)c1nc2ccccc2n1CCOc1ccccc1 (stereo unspecified) | i | -46 | 43 | i | i
Cc1cccc(/C=C2\Sc3ccc(C(=O)N4CCCCC4)cc3N(C)C2=O)c1 | i | -38.4 | i | i | i
Nc1cc(S(=O)(=O)N2CCCCC2)ccc1N1CCCCC1 | i | i | i | i | i
Cc1cccc(C2NC(=O)c3c(sc4c3CCN(C)C4)N2)c1O (stereo unspecified) | 47 | i | i | i | i
Cn1c(=O)cc2c3c(c(N4CCCCC4)ccc31)C(=O)c1ccccc1-2 | i | i | i | i | i
Cc1ccc(Cl)cc1NC(=O)C1CCCN(S(=O)(=O)c2c(C)noc2/C=C/N(C)C)C1 (stereo unspecified) | i | i | i | i | i
COc1cc(Cl)c(C)cc1NC(=O)c1cnn(-c2ccc(F)cc2F)c1C1CCN(C(=O)OC(C)(C)C)CC1 | i | -41 | i | i | i
CC(=O)c1ccc(NC(=O)CSc2nc(-c3ccccc3C)nc3c2c(=O)n(C)c(=O)n3C)cc1 | i | i | i | i | i
O=C(N/N=C\c1c(O)ccc2ccccc12)c1cncc(Br)c1 | 38 | i | 314 | 105 | i
CCOc1ccc(C(=O)NC2CC3CCCC(C2)N3CC(C)C)cc1 (stereo unspecified) | i | i | i | i | i
Cc1cc(C(=O)N/N=C/c2ccc(-c3cccc(Cl)c3)o2)n[nH]1 | i | i | 66 | i | i
Cc1cccc(OCC(=O)NC2CCCCCC2)c1C | i | i | i | i | i
CC1=C(C)CC(C(=O)NCCCN2CCCC2=O)C(C(=O)O)C1 (stereo unspecified) | i | i | i | i | i
COc1ccccc1N=c1scc(-c2ccc(S(=O)(=O)N3CCCC3)cc2)n1C | i | -34 | i | i | i
NNC(=O)COc1ccc(-c2n[nH]c(C(F)(F)F)c2-c2ccc(Br)cc2)c(O)c1 | i | -37.3 | 38.9 | i | i
CN(C)S(=O)(=O)c1cccc(NC(=O)Cc2ccc(Cl)cc2)c1 | i | -32 | i | i | i
SMILES | TRHR enhancer | D1 antagonist | D1 ag | TRHR ag | D1 PAM
CCOc1ccc(CCNC(=O)C(O)c2ccccc2)cc1 (stereo unspecified) | i | i | i | i | i
O=C(CN1CCCC1)N1c2ccccc2Sc2ccc(C(F)(F)F)cc21 | i | i | i | i | i
O=C(CSc1nc(-c2ccc(F)cc2)cc(C(F)(F)F)n1)NCCc1ccccc1 | i | i | 44 | i | i
CCc1cccc(CC)c1NC(=O)Cc1csc(C)n1 | i | i | i | i | i
CCOc1cc(C(=O)Nc2c(NC)c3ccccc3oc2=O)cc(OCC)c1OCC | i | i | i | i | i
COc1ccc(-c2sc(Nc3ccccc3)n[n+]2-c2ccc(F)cc2)cc1Br | i | i | i | i | i
COc1ccc(F)cc1C(=O)C1CCCN(Cc2c[nH]c3ccccc23)C1 (stereo unspecified) | i | -43.1 | 46.8 | i | i
COc1cc(Cl)c(C)cc1NC(c1ccccc1)c1nnc(-c2ccccc2Cl)o1 (stereo unspecified) | i | i | i | i | i
Cc1cc(C)c2c(N)c(C(=O)Nc3cccc(C)c3C)sc2n1 | i | -31 | i | i | i
O=[N+]([O-])c1ccc(C(c2sc3nc(-c4ccco4)nn3c2O)N2CCN(c3cccc(Cl)c3)CC2)cc1 (stereo unspecified) | i | nt | i | i | i
Cc1ccc2nc(SCC(=O)NCc3ccc(F)cc3)[nH]c2c1 | i | -45 | 51 | i | i
CN(C)/C=C(\C#N)C(=O)N/N=C/c1ccccc1 | i | -30.6 | i | i | i
Cc1ccc(C(=O)NCC(c2ccc(Cl)cc2)N2CCCCC2)cc1 (stereo unspecified) | i | i | i | i | i
